Measurements: PubChem BioAssay (NCATS)
Results filed as inconclusive are left out. A number with no mark means an inactive call. Activity calls are given as the source filed them. The call rests on the fitted dose curve; in most records, active means well fitted curve in either direction with a large enough effect (not every such curve was filed as active); inconclusive means small, poorly fitted or top-dose-only effect, or another doubt; inactive means flat fitted curve, though single readings scatter.
On the % scale 0 is the no-effect control and ±100 the full control effect.

Each molecule was assayed against Mitogen-activated protein kinase 10 (Mus musculus) (UniProt Q61831) (assay: JNK3 AlphaScreen Assay (AID 530;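 further: kinase came from lysate of stimulated human HepG2 cells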)). Details: JNK3 lysate, c-Jun phosphorylation; series mostly up to 57.1 µM.
Source text: NIH Chemical Genomics Center [NCGC]
NIH Molecular Libraries Screening Centers Network [MLSCN]
The c-jun N-terminal kinase (JNK) family are serine/threonine protein kinases that phosphorylate c-jun, a component of the transcription factor […] (AP-1). JNK kinases are members of the mitogen-activated protein kinase family including the extracellular regulated kinases and p38 kinases. Three JNK genes (JNK 1, 2, and 3) have been identified in humans so far. JNK1 and JNK2 have a broad distribution and JNK3 is primarily found in neuronal tissues and cardiac myocytes.
JNK3 has been under consideration as a target for the treatment of neurodegenerative disorders. […] JNK pathway is also involved in pathological process in a mouse model of Parkinson's disease (Xia et al., 2001).
Given these potential tissue distributions and links to neuroprotection, JNK3 inhibitors should provide useful investigational tools to study the role of this kinase in several diseases including, arthritis, stroke, myocardial infarction, ischemic injury and Parkinson's disease.
A homogeneous AlphaScreen is developed to measure the activity of JNK3. AlphaScreen is a two bead-based proximity-dependent chemical energy transfer luminescent assay platform. The phosphorylation of a biotinylated c-jun substrate by JNK3 can be detected with an antibody raised against phosphorylated c-jun. This process brings streptavidin donor beads and Protein-A acceptor beads to within a proximity range of <200 nm, and subsequently lead a chemical luminescent reaction upon exciting donor beads with 680 nm laser excitation light. Inhibition of JNK3 activity by small molecules and subsequent decrease in the antibody binding to biotinylated c-jun could attenuate or abolish this chemical luminescent reaction.
Yang DD, Kuan CY, Whitmarsh AJ, Rincon M, Zheng TS, Davis RJ, Rakic P and Flavell RA (1997) Absence of excitotoxicity-induced apoptosis in the hippocampus of mice lacking the Jnk3 gene. Nature 389:865-870. [PMID: 9349820]
Herdegen T, Claret FX, Kallunki T, Martin-Villalba A, Winter C, Hunter T, and Karin M (1998) Lasting N-terminal phosphorylation of c-Jun and activation of c-Jun N-terminal kinases after neuronal injury. J.Neurosci. 18:5124-5135. [PMID: 9651196]
Xia XG, Harding T, Weller M, Bieneman A, Uney JB and Schulz JB (2001) Gene transfer of the JNK interacting protein-1 protects dopaminergic neurons in the MPTP model of Parkinson's disease. Proc.Natl.Acad.Sci.U.S.A. 98:10433-10438.
NCGC Assay Protocol Summary:
GST-cJun (1-79) (Stratagene, La Jolla CA, #205145) was biotnylated by PerkinElmer (PerkinElmer-BioSignalInc. Montreal, Canada) and was detectable by the streptavidin Donor beads. Anti-(phospho)cJun (Ser73) antibody was from UpState (Charlottesvilles, VA, #06-659). JNK3-containing lysates were generated from HepG2 cells and pre-activated by interleukin1-beta and tumor necrosis factor alpha. All reagents were stored at -20 C before using. Phosphorylated biotinylated-GST-cJun was recognized by Anti-(phospho)cJun (Ser73) antibody and this process brings acceptor and donor beads together. Therefore JNK3 phosphorylation of cJun can be measured by Alpha reading by EnVision (PerkinElmer, Boston, MA).
The composition of kinase buffer was (in mM) 20 tris- HCl (pH 7.6) 10 MgCl2, 1 DTT, and 0.1 Na3VO4 and 0.01% Tween-20. Beads were diluted in detection buffer containing (in mM) 20 tris-HCl (pH 7.7), 20 NaCl and 80 EDTA and 0.3% BSA. The assay was performed at room temperature. All compounds were screened as titrations from 0.6 nM to 46 uM final concentration. The assay was performed in 1536-well format (white solid bottom and untreated) as follows:
Sequence,Parameter,Value,Description
1,Reagent,3 uL,Biotin-GST-cJun, Anti-(phospho)cJun and pre-activated JNK3-containing lysates
2,Compound,23 nL,Final concentration was 0.6nM to 46uM
3,Time,15 minutes,Room Temperature
4,Reagent,1 uL,ATP final concentration 10uM
6,Reagent,0.5 uL,2ng/well bead mixture
[…]
For `O=C(O)C(Cl)(Cl)Cl`, the outcome was “inactive”. With `Nc1ccc(CCN2CCN(c3cccc(C(F)(F)F)c3)CC2)cc1` the outcome was “inactive”. In the case of `CCOC(=O)c1ccccc1C(=O)OCC`, the outcome is reported as “inactive”. With `CCCCCl` the outcome was “inactive”. In the case of `O=[N+]([O-])c1cc(O)c(O)c([N+](=O)[O-])c1`, the outcome is reported as “inactive”. With `CCCn1c(C)c(C(=O)c2ccc3ccccc3c2)c2ccccc21` the outcome was “inactive”. `CC(C)NP(=O)(NC(C)C)OP(=O)(NC(C)C)NC(C)C` was tested, and the outcome was “inactive”. `NCCCP(=O)(O)O` was tested, and the outcome was “inactive”. `O=[N+]([O-])c1ccc(F)c([N+](=O)[O-])c1` was tested, and the outcome was “inactive”. `COc1ccc2[nH]c3c(c2c1)CCNC3` was tested, and the outcome was “inactive”. For `O=C1CCO1`, the outcome was “inactive”. With `CCS(=O)(=O)Nc1cccc(C(=C2CCCCC2)c2cnc[nH]2)c1` the outcome was “inactive”. With `C[C@H]1CCC[C@H](O)CCCCCc2cc(O)cc(O)c2C(=O)O1` the outcome was “inactive”. For `CCCN(CCC)CCc1c[nH]c2ccc(C(N)=O)cc12`, the outcome was “inactive”. `C[N+](C)(C)CC#CCN1CCCC1=O` was tested, and the outcome was “inactive”. With `O=P(O)(O)C(Cl)(Cl)P(=O)(O)O` the outcome was “inactive”. For `CP(=O)(O)C1=CCNCC1`, the outcome was “inactive”. For `O=C/C=C/c1ccccc1`, the outcome was “inactive”. For `COc1ccc2c(c1OC)C(=O)OC2C1c2cc3c(cc2CCN1C)OCO3` (stereo not given), the outcome was “inactive”. `c1ccc2c(N3CCNCC3)cccc2c1` was tested, and the outcome was “inactive”. In the case of `COc1ccc2[nH]cc(CCN)c2c1`, the outcome is reported as “inactive”. With `C[N+](C)(C)CC#CCOC(=O)Nc1cccc(Cl)c1` the outcome was “inactive”. For `COC1=CC(=O)O[C@@H](/C=C/c2ccccc2)C1`, the outcome was “inactive”. With `Cc1[nH]c2ccc(O)cc2c1CCN` the outcome was “inactive”. In the case of `C[N+](C)(C)CCOC(=O)CBr`, the outcome is reported as “inactive”. With `CCCCCCCCOC(=O)c1ccccc1C(=O)OCCCCCCCC` the outcome was “inactive”. With `O=C1C=CC(=O)C=C1` the outcome was “inactive”. For `C[C@@H](Cc1ccccc1)NCCC(c1ccccc1)c1ccccc1`, the outcome was “inactive”. Work on `c1cc2c(c(NC3=NCCN3)c1)CCCC2` yielded an activity change, negative = inhibition of 3.19% [at 11.4 µM]. For `CCC1(C)CC(=O)NC(=O)C1`, the outcome was “inactive”. `c1ccc2cc(CC3=NCCN3)ccc2c1` was tested, and the outcome was “inactive”. For `NC(=O)CI`, the outcome was “inactive”. In the case of `[Cl-].[Cl-].[Hg+2]`, the outcome is reported as “inactive”. For `[O]=[Cr](=[O])([OH])[O][Cr](=[O])(=[O])[OH]`, the outcome was “inactive”. For `CCCN(CCC)[C@@H]1CCc2cccc(O)c2C1`, the outcome was “inactive”. In the case of `O=c1ccc2[nH]cc(C3=CCNCC3)c2[nH]1`, the outcome is reported as “inactive”. For `O=C1C2CC=CCC2C(=O)N1SC(Cl)(Cl)Cl` (stereo not given), the outcome was “inactive”. With `O=S(=O)(O)c1cc(O)ccc1O` the outcome was “inactive”. For `O=[N+]([O-])c1ccc2nc(N3CCNCC3)ccc2c1`, the outcome was “inactive”. `C[C@@H]1[C@@H]2Cc3ccc(O)cc3[C@@]1(C)CCN2CC1CC1` was tested, and the outcome was “inactive”.
